These results are taken from PubChem BioAssay (NCI).

“And” between values parts separate entries of the source, which are not always exact repeats. Identical values can stand only once. The panel holds about 79,000 compounds, 15% with a hit somewhere; the sample as a whole holds those more often. Values without a mark were called inactive. The source made the active and inactive calls. Rule as the data show it: active = growth inhibition above about 70%; inactive = the rest.

The nature of test [1]: NCI Yeast Anticancer Drug Screen. Data for the rad50 strain (AID 155).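 Also: 0% = growth of vehicle-only cultures of the same strain.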 The conditions noted are these: S. cerevisiae rad50 strain growth inhibition, stronger effect = higher value; at 50.0 µM unless noted. An outline of the steps: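 Readout: growth inhibition relative to vehicle-treated cultures. Compound exposure was carried out in a genetically defined yeast strain deficient in DNA damage repair.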

Test [2] is described as follows: NCI Yeast Anticancer Drug Screen. Data for the mec2-1 strain (AID 157). The following applies: S. cerevisiae mec2-1 strain, stronger effect = higher value; at 50.0 µM unless noted. An outline of the steps: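 Using mec2-1 yeast: add compound, measure growth, express inhibition versus vehicle-treated cultures.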
Test [3] can be described thus: NCI Yeast Anticancer Drug Screen. Data for the sgs1 mgt1 strain (AID 161).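 Also: 0% = growth of cultures given vehicle only.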 The conditions noted are these: S. cerevisiae sgs1 mgt1 strain, stronger effect = higher value; at 50.0 µM unless noted. An outline of the steps: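 Percent growth inhibition was derived by comparing compound-exposed mutant yeast with vehicle-exposed cultures. The strain carries alterations in DNA damage repair.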

Test [4] can be described thus: NCI Yeast Anticancer Drug Screen. Data for the cln2 rad14 strain (AID 165).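 Also: 0% = growth equal to vehicle treated cultures.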 The conditions noted are these: S. cerevisiae cln2 rad14 strain, stronger effect = higher value; at 50.0 µM unless noted. A digest of the protocol:
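Yeast strain cln2 rad14, bearing defects in cell cycle control and DNA repair, serves as the test system; values reflect growth inhibition compared with vehicle.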

A short description of test [5]: NCI Yeast Anticancer Drug Screen. Data for the bub3 strain (AID 167). The following applies: S. cerevisiae bub3 mutant strain, stronger effect = higher value; at 50.0 µM unless noted. A digest of the protocol: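 Readout: yeast growth inhibition, expressed relative to vehicle-only wells. The test organism is a mutant strain from a panel with lesions in DNA repair or checkpoint genes.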

Test [6] in a line: NCI Yeast Anticancer Drug Screen. Data for the mlh1 rad18 strain (AID 175). The conditions noted are these: S. cerevisiae mlh1 rad18 strain growth inhibition, stronger effect = higher value; at 50.0 µM unless noted. A digest of the protocol:
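Steps: expose repair-defective yeast to compound; measure growth; express inhibition against vehicle-treated controls.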

For the compound `COc1ccc(C2S/C(=C\c3ccc([N+](=O)[O-])cc3)C(=O)N2NC(=O)Cc2ccccc2)cc1` (centres undefined), the growth inhibition in test [1] was 17.9%; in test [2], -7.95%; in test [3], 2.9%; in test [4] it was -23.8%; in test [5], 11.4%; in test [6], 8.65%.
As for `O=C(Cn1c(=O)ccn(C2OC(CO)C(O)C2F)c1=O)c1ccc(F)cc1` (centres undefined), the growth inhibition in test [1] was -2.5%; in test [2] it was 0.3%; in test [3], -30.9%; in test [4] it was -48.8%; in test [5], 0.6%; in test [6] it was 3.1%.
With `NCCCC(=S)S`, the growth inhibition in test [1] was -4.35%; in test [2] it was 12.6%; in test [3], -0.75%; in test [4], 12.8%; in test [5] it was 13.8%; in test [6] it was 13.4%.
Regarding `O=C(Nc1noc(-c2ccccc2)n1)c1ccccc1CNc1noc(-c2ccccc2)n1`, the growth inhibition is -7.75% in test [1]; -4.85% in test [2]; 0.8% in test [3]; -10.8% in test [4]; -6.7% in test [5]; 0% in test [6].
Consider `CCCC(=O)N(C(C)C)C(C)C`, for which the growth inhibition in test [1] is 11.2%; in test [2], 22%; in test [3], 12.5%; in test [4], 6.6%; in test [5] it was 8.5%; in test [6], 8.8%.
Regarding `COc1cc(C=O)c(Cl)cc1OC(C)=O`, the growth inhibition in test [1] was 32.9%; in test [2], 21.9%; in test [3], 36.4%; in test [4], 32.8%; in test [5], -10.1%; in test [6], 27.9%.
As to `CCN(CC)CC(=O)Nc1ccc2c(c1)C(=O)c1ccc(NC(=O)CN(CC)CC)cc1C2=O`, the growth inhibition in test [1] is 22.1%; in test [2] it was 8%; in test [3], -4.5%; in test [4], 16.4%; in test [5], -1.2%; in test [6], -8%.
`O=[N+]([O-])c1nccn1CC1OC(n2ccnc2[N+](=O)[O-])C(O)C(O)C1O` (centres undefined): the growth inhibition in test [1] was 0.3%; in test [2], 2.6%; in test [3], -2.95%; in test [4], 5.9%; in test [5], 25.3%; in test [6], 6.25%.
Regarding `Cn1cnc([N+](=O)[O-])c1Sc1ncc[nH]1`, the growth inhibition in test [1] was 1.3%; in test [2], 3.1%; in test [3] it was -3.05%; in test [4], 16.4%; in test [5], 9.7%; in test [6], 2.8%.
Turning to `O=C(O)c1ccccc1SCCO`, the growth inhibition in test [1] is -1.95%; in test [2] it was 18%; in test [3], 25.3%; in test [4], 47.8%; in test [5], -22.4%; in test [6], -3.8%.
As to `COc1ccc(N=N/C(=N/NC(=O)c2cc(Cl)ccc2C(=O)c2ccccc2)c2ccc(N(CCC#N)CCC#N)cc2C)cc1`, the growth inhibition in test [1] was 3.2%; in test [2], 12.6%; in test [3] it was -32.9%; in test [4], 12.5%; in test [5] it was -11.9%; in test [6], 12.8%.
For the compound `CC1(C)OC(=O)C(=Cc2ccc3c(c2)OCO3)C(=O)O1`, the growth inhibition in test [1] is 16.1%; in test [2] it was 4.25%; in test [3], -3.65%; in test [4], 19%; in test [5] it was -8%; in test [6] it was 5.1%.
In the case of `O=C(/C=C/c1ccc(-c2ccccc2)cc1)c1ccccc1`, the growth inhibition in test [1] is -16.7%; in test [2], -24.8%; in test [3], 7.75%; in test [4], -3.3%; in test [5], -20.6%; in test [6], -17.6%.
As for `Cc1ccc([N+](=O)[O-])cc1NC(=O)/C(=N/NC(=S)NN)C1SC(=S)NC1=O` (centres undefined), the growth inhibition in test [1] is 19.4%; in test [2], -12.1%; in test [3] it was 12.2%; in test [4] it was 20.9%; in test [5], -19.6%; in test [6], -8.75%.
Take `N/N=C1\CC2C3CC4(OCCO4)C4C3CC2C14` (centres undefined): the growth inhibition in test [1] was 1.6%; in test [2] it was -4.7%; in test [3], 1.75%; in test [4], 6.55%; in test [5], -7.6%; in test [6], 0.15%.
As to `N=C(N)c1ccc(NC(=S)Nc2ccc(C(=N)N)cc2)cc1`, the growth inhibition in test [1] was 43.1%; in test [2], 21.3%; in test [3] it was 32.1%; in test [4], 7.35%; in test [5] it was 16.4%; in test [6] it was 31.8%.
For the compound `O=C1OC(/C=C/c2ccccc2)=NC/1=C\c1ccc2c(c1)OCO2`, the growth inhibition was -4.95% in test [1]; 18.9% in test [2]; -16.4% in test [3]; -21.1% in test [4]; -1.85% in test [5]; -19.8% in test [6].
As for `NC(CCn1cnc2c(=O)[nH]cnc21)C(=O)O` (centres undefined), the growth inhibition in test [1] was 4.1%; in test [2] it was 10.3%; in test [3], 6.7%; in test [4], -31.6%; in test [5] it was -12.8%; in test [6] it was -11.7%.
In the case of `NC(=O)C(=CN1CC(=O)NC1=S)C(N)=O`, the growth inhibition in test [1] was -23.3%; in test [2] it was -23.4%; in test [3] it was -2.4%; in test [4], 9.85%; in test [5], -9.05%; in test [6], 17.1%.
Take `C=CC(=O)OCCN(CCCC)CCCC`: the growth inhibition in test [1] is -12.9%; in test [2], -0.2%; in test [3], -10.9%; in test [4], -10.8%; in test [5], 6.75%; in test [6], 21.5%.
On to `CCN(CC)CCOc1ccc(N2C(=O)c3cc(OC)c(OC)cc3C2=O)cc1`, for which the growth inhibition in test [1] is -23.4%; in test [2], -19%; in test [3], -14.9%; in test [4], 5.25%; in test [5] it was -32.1%; in test [6], -34.5%.
Turning to `CCC(=O)OC(C)COc1ccccc1` (centres undefined), the growth inhibition in test [1] is -6.2%; in test [2] it was 3.25%; in test [3] it was -3.9%; in test [4], -43.5%; in test [5], -5.8%; in test [6] it was -10.4%.
As for `O=c1c2cc(O)ccc2n2nnc3ccc(NCCNCCO)c1c32`, the growth inhibition in test [1] is -18.4% and -10.8%; in test [2] it was -16.3% and -12.1%; in test [3] it was -35.1% and -8.7%; in test [4], 18.1% and 16.9%; in test [5] it was 8.3% and 1%; in test [6], -4.7% and 3.1%.
As to `COc1ccc(OCc2ccc(OC)c(OC)c2)cc1`, the growth inhibition is 7.2% in test [1]; -3.7% in test [2]; -11.2% in test [3]; -10.7% in test [4]; -8.15% in test [5]; -7.35% in test [6].
As for `CCOC(=C\C(=O)NC)/C=C/c1ccc([N+](=O)[O-])cc1`, the growth inhibition in test [1] is -5.75%; in test [2] it was 0.65%; in test [3], -6.1%; in test [4], -18.4%; in test [5] it was 5.85%; in test [6] it was -3.45%.
On to `CC(=O)Nc1cc(S(=O)(=O)O)cc2cc(S(=O)(=O)O)cc(O)c12`, for which the growth inhibition in test [1] is -20.9%; in test [2] it was -13.3%; in test [3] it was -0.05%; in test [4] it was 21.8%; in test [5] it was 15.6%; in test [6], -8.2%.
Take `c1ccc(N2CN(c3ccccc3)C2)cc1`: the growth inhibition in test [1] was -19.4%; in test [2] it was -8.25%; in test [3], 4%; in test [4], -11.6%; in test [5] it was 5.6%; in test [6] it was 15.8%.
With `COc1ccc(C(=O)O)c(Cc2ccc3ccccc3c2)c1`, the growth inhibition is 0.4% in test [1]; -4.7% in test [2]; 4.3% in test [3]; 10% in test [4]; -5.95% in test [5]; 36% in test [6].
On to `CCCCN(CCCC)CCC(O)c1cc(-c2ccc(C(F)(F)F)cc2)nc(C(F)(F)F)c1` (centres undefined), for which the growth inhibition in test [1] was 98.5% (active); in test [2], 56.2%; in test [3], 97.6% (active); in test [4], 97.8% (active); in test [5], 47.1%; in test [6], 96.8% (active).
For the compound `CCC(=O)CC(=O)CCC(=O)Nc1ccc(Cl)cc1C`, the growth inhibition is -72.2% in test [1]; -15.4% in test [2]; -11.6% in test [3]; -55.2% in test [4]; -12.4% in test [5]; -9.55% in test [6].
`COC(=O)c1cc(NC(=O)Nc2cccc(C(C)=O)c2)cc(C(=O)OC)c1`: the growth inhibition in test [1] is -9.75%; in test [2], 31.2%; in test [3], 25.6%; in test [4] it was -10.2%; in test [5], 37.6%; in test [6], 36.4%.
In the case of `CC(C)(C)OC(=O)/N=C/c1c(O)c2ccccc2oc1=O`, the growth inhibition in test [1] was -36.5%; in test [2], -20.5%; in test [3], -21.8%; in test [4], 9.75%; in test [5], -17.4%; in test [6], -26%.
For the compound `CCCCCCNC(=O)CCN(C(=O)O)S(=O)(=O)c1ccc(NC(=O)c2ccccc2)cc1`, the growth inhibition in test [1] was 11.7%; in test [2] it was -3.45%; in test [3], 8.6%; in test [4], 17.7%; in test [5], 7.4%; in test [6] it was -1.45%.
Turning to `CCOC(OCC)c1cc(=O)[nH]c(NC(C)=O)n1`, the growth inhibition in test [1] is -1.15%; in test [2], 0.05%; in test [3], 10%; in test [4] it was -11.9%; in test [5] it was -1.25%; in test [6], 5.4%.
`COC(=O)C(=O)C(C#N)c1ccccc1Cl` (centres undefined): the growth inhibition in test [1] is 3.45%; in test [2], -17.2%; in test [3], 0.35%; in test [4], 0.5%; in test [5], -5.75%; in test [6], 5.15%.
On to `O=C(NC1(Sc2ccccc2)CC1)c1ccc(Cl)cc1`, for which the growth inhibition in test [1] is 17.8%; in test [2], 6.8%; in test [3] it was 8.9%; in test [4], 20.6%; in test [5], 13.8%; in test [6] it was 18.9%.
As for `c1ccc(CN2CCOC2)cc1`, the growth inhibition in test [1] was 15.6%; in test [2] it was 5.85%; in test [3] it was -13.1%; in test [4], 11%; in test [5], -2.2%; in test [6] it was -35.6%.
In the case of `CCOC(=O)c1nc2ccccc2c(=O)[nH]1`, the growth inhibition in test [1] was -1.85%; in test [2], -5%; in test [3] it was 1.5%; in test [4] it was -32.9%; in test [5] it was -8.6%; in test [6], -2.5%.
Regarding `CCCCCCCCCCCCCCCCNC(=O)C(=O)/C=C(\O)c1ccc(C)cc1`, the growth inhibition was 1.15% in test [1]; -24.4% in test [2]; 18.8% in test [3]; -44.5% in test [4]; 0.6% in test [5]; 1.4% in test [6].
